Assay results: the OligoGym collection

Each sequence was assayed against UBTD2 (assay: pooled miR-30 sensor sort-seq; sequence = guide strand). Conditions: shRNA.
Further: reference of the scale not given here.

Row | Sequence | sensor-assay potency score (higher = more potent)
1 | AAAACCACCGCTGACTACCTGG | -0.559
2 | TCTTGCTGCGTAGTTGTCCATC | -1.04
3 | TTCATAGGGAATTTAGAGCAGT | -0.206
4 | TATGTCGCTCTTTTCCTCTATC | -0.749
5 | TAACCTGTACAACATAGTCCTT | -0.877
6 | TCGAACTTCATTTTGTCAGTGA | 0.607
7 | TGTGCTGCGAACCACAAGCTTG | -1.41
8 | TGGAATACTGTGTCTGTGCTGC | -0.0459
9 | TATGTTTGCACCATCAATGATT | -0.561
10 | TACAACATAGTCCTTTGGGATC | -1.63
11 | AACCTGTACAACATAGTCCTTT | 0.105
12 | TACACTGGAAGCTGATATCTGT | 0.00464

Each sequence was assayed against UBXN2A in the same assay as above. Conditions: shRNA.

Row | Sequence | sensor-assay potency score (higher = more potent)
13 | TATATTTACATCTACCTGTTTC | -0.892
14 | TTCTTTATCAAAAATTCCCTGT | -0.0297
15 | TTAATATATCTTGATAACTGGT | -0.45
16 | TTAAATTTCTGGACAATCCTTT | 0.433
17 | TTGATTGTTGATTATTACCAAG | -1.29
18 | TACATCTACCTGTTTCTTCTGT | 0.409
19 | TTTTATATTTACATCTACCTGT | 0.256
20 | TTGTACTTATCTAAACATCTTC | -0.32
21 | TAACTTCTGAAATCGTCGTTGA | 0.784
